# Experimental data as given in PubChem BioAssay.
# Activity calls are given as the source filed them.
# How the values were obtained:
# [1] = tested on: Plasmodium falciparum Sir2 (PF13_0152, Sir2A); experiment: Plasmodium falciparum Sir2A binding compounds – biochemical, small-molecule microarray, 635 nm fluorescence, primary screen (AID 1098); conditions: fluorescence 635 nm, higher = more signal;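 also: score merges spot fluorescence intensity with its signal-to-noise ratio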
# [2] = probe aDKK1 binding to arrayed compounds – biochemical, biotinylated probe, 635/667 nm fluorescence, primary screen (AID 1099); conditions: small-molecule microarray, higher = more signal;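 also: score merges 667nm spot fluorescence with signal to noise across triplicate slides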
# [3] = probe aCHRDL2 binding to arrayed compounds – biochemical, biotinylated probe, 635/667 nm fluorescence, primary screen (AID 1100); conditions: small-molecule microarray, higher = more signal
# [4] = change in splice reporter luminescence, either direction, cell-based, HEK293, spliceosome inhibition project, primary screen (AID 1101); conditions: HEK293 splicing luciferase reporter, 24 h, higher = more signal, called active from +8 up or from −8 down;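 also: HEK293 cells carrying a splicing-competent luciferase reporter gene; test concentration not given here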
# [5] = target: Fibroblast growth factor 10 (Homo sapiens) (UniProt O15520); experiment: compounds binding fibroblast growth factor 10 – biochemical, small-molecule microarray, 635 nm fluorescence, primary screen (AID 1102); conditions: FGF10 binding, fluorescence 635 nm, higher = more signal
# [6] = tested on: glycogen synthase kinase-3 (GSK3A per assay name; protocol says GSK3B); experiment: compounds binding glycogen synthase kinase-3 – biochemical, small-molecule microarray, 635 nm fluorescence, GSK3A, primary screen (AID 1103); conditions: fluorescence 635 nm, higher = more signal; also: the record names both GSK3A and GSK3B
# [7] = target: Epidermal growth factor receptor (Homo sapiens) (UniProt P00533); experiment: compounds binding epidermal growth factor receptor – biochemical, small-molecule microarray, 635 nm fluorescence, primary screen (AID 1104); conditions: EGFR binding, higher = more signal;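 also: score merges 667 nm emission intensity with spot signal to noise over triplicate slides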
# [8] = target: Follistatin-related protein 3 (Homo sapiens) (UniProt O95633); experiment: compounds binding follistatin-related protein 3 – biochemical, small-molecule microarray, 635 nm fluorescence, primary screen (AID 1105); conditions: FSTL3 binding, higher = more signal;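 also: score merges emission near 667 nm and signal to noise per printed spot across three slides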
# [9] = target: Dickkopf-related protein 1 (Homo sapiens) (UniProt O94907); experiment: small molecules binding DKK1 protein – biochemical, small-molecule microarray, 635 nm fluorescence scan, primary screen (AID 1106); conditions: higher = more signal;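 also: score merges emission near 667 nm with signal to noise over three replicate slides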
# [10] = tested on: Inhibin beta A chain (activin A); experiment: small molecules binding activin A – biochemical, small-molecule microarray, 635 nm fluorescence scan, primary screen (AID 1107); conditions: INHBA, higher = more signal;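 also: mouse activin A protein probed at 4.33 µg/mL on printed slides; score merges bound-protein fluorescence near 667 nm with spot signal-to-noise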
# [11] = tested on: Human papillomavirus type 1a protein E7 (residues 44-93); experiment: small molecules binding HPV E7 44-93 – biochemical, small-molecule microarray, residues 44-93, 635 nm fluorescence, primary screen (AID 1108); conditions: fluorescence 635 nm, higher = more signal;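 also: E7 fragment applied at 1 µg/mL in TBST for 1 h at 4 C; score combines spot fluorescence with its signal to noise ratio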
# [12] = hepatitis C replication reporter changes, two-sided – Huh7 cells, luciferase reporter, HCV replication inhibitor project, primary screen (AID 1109); conditions: Huh7 HCV replicon luciferase reporter, 48 h; higher = more signal;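 also: huh7 hepatoma cells harbouring a luciferase neomycin HCV replicon reporter; luciferase luminescence as measure of HCV replicon replication; test concentration not given here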
# [13] = target: Left-right determination factor 2 (Homo sapiens) (UniProt O00292); experiment: small molecules binding LEFTY2 protein – biochemical, small-molecule microarray, 635 nm fluorescence scan, primary screen (AID 1110); conditions: higher = more signal
# [14] = target: Calmodulin-1 (Homo sapiens) (UniProt P0DP23); experiment: small molecules binding calmodulin-1 with EGTA – biochemical, small-molecule microarray, Cy5-labelled CALM1, profiling panel (AID 1111); conditions: Cy5-CALM1 binding fluorescence, higher = more signal;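 also: labelled calmodulin applied in Tris saline Tween buffer holding calcium plus EGTA and DTT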
# [15] = target: Calmodulin-1 (Homo sapiens) (UniProt P0DP23); experiment: small molecules binding Ca-loaded calmodulin-1 – biochemical, small-molecule microarray, Cy5-labelled CALM1, plus calcium, artefact control for SMM control-protein annotation, profiling panel (AID 1112); conditions: Cy5-CALM1 binding fluorescence, higher = more signal;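 also: score merges spot fluorescence with signal to noise from triplicate slides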
# [16] = probe aWnt5a binding to arrayed compounds – biochemical, biotinylated probe, 635/667 nm fluorescence, primary screen (AID 1113); conditions: small-molecule microarray, higher = more signal;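 also: score merges 667 nm fluorescence intensity with signal-to-noise per printed feature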
# [17] = probe aShh binding to arrayed compounds – biochemical, biotinylated probe, 635/667 nm fluorescence, primary screen (AID 1114); conditions: small-molecule microarray, higher = more signal;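 also: probe is biotin-labelled aShh protein from a stem cell growth factor screen; measures binding of labelled protein to compounds printed on the slide; score merges feature fluorescence at 667 nm with signal-to-noise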
# [18] = probe aNog binding to arrayed compounds – biochemical, biotinylated probe, 635/667 nm fluorescence, primary screen (AID 1115); conditions: small-molecule microarray, higher = more signal;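 also: probe is biotinylated aNog protein used at 0.15 µg/mL for 1 h at 4 C; z-score combines 667 nm fluorescence of each spot with its signal to noise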
# [19] = target: Torsin-1A-interacting protein 1 (Homo sapiens) (UniProt Q5JTV8); experiment: compound microarray binding of lysate hLAP1 – cell lysate, small-molecule microarray, COS7 lysate, 635/667 nm fluorescence, primary screen (AID 1116); conditions: 635 nm fluorescence, higher = more signal
# [20] = target: Alpha-bungarotoxin (Bungarus multicinctus) (UniProt P60615); experiment: compounds binding labelled alpha-BTX control protein – biochemical, small-molecule microarray, Alexa647 label, 635/667 nm fluorescence, artefact control for SMM control protein annotation, profiling panel (AID 1117); conditions: alpha-BTX-A647 binding fluorescence, higher = more signal
# Chain of Alpha-bungarotoxin (Bungarus multicinctus) (P60615 whole entry, looked up): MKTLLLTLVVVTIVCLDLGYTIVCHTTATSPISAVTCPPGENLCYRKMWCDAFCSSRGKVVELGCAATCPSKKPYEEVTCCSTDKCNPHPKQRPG
# Chain of Epidermal growth factor receptor (Homo sapiens) (P00533 whole entry, looked up): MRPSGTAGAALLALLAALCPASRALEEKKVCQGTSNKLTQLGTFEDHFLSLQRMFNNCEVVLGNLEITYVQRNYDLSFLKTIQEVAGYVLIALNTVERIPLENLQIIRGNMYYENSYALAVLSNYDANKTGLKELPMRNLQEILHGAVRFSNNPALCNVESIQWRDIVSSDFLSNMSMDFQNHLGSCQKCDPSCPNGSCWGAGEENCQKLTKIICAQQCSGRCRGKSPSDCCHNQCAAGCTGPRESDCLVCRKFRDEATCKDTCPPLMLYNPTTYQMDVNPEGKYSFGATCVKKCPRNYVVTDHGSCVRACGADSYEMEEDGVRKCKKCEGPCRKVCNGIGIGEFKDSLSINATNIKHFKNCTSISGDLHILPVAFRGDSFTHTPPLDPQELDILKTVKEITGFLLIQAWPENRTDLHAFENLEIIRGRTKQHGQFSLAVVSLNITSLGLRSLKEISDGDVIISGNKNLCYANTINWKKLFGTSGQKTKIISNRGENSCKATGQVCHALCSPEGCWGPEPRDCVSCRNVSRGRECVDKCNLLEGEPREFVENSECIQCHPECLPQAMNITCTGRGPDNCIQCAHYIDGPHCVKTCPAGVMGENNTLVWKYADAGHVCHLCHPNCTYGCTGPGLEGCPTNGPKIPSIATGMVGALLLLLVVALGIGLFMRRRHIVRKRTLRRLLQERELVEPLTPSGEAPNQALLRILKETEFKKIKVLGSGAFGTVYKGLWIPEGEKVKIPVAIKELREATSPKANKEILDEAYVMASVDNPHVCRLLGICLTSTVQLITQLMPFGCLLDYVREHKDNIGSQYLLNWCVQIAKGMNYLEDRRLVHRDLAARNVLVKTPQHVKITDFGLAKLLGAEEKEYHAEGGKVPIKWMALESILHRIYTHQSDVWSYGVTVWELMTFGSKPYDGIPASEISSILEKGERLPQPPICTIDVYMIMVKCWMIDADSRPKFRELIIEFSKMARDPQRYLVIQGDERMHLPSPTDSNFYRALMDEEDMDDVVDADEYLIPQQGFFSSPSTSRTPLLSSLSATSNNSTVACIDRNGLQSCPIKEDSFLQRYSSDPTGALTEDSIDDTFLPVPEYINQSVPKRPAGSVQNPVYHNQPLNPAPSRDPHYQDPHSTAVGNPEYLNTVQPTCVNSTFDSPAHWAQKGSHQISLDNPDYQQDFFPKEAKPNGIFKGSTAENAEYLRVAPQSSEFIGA
# Chain of Dickkopf-related protein 1 (Homo sapiens) (O94907 whole entry, looked up): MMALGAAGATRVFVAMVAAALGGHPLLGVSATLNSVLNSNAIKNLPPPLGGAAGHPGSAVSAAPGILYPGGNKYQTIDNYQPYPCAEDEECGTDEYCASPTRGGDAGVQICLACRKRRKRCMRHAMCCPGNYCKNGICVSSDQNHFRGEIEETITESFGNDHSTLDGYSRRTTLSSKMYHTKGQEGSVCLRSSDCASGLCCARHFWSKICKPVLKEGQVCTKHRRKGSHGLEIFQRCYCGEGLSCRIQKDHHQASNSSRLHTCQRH
# Chain of Follistatin-related protein 3 (Homo sapiens) (O95633 whole entry, looked up): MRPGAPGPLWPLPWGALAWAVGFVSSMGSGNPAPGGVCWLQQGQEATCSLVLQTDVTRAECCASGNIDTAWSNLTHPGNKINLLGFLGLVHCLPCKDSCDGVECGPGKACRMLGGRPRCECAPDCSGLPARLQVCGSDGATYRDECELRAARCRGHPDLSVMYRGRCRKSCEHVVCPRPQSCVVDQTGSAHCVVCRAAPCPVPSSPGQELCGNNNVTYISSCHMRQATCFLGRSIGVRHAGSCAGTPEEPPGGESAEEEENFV
# Chain of Left-right determination factor 2 (Homo sapiens) (O00292 whole entry, looked up): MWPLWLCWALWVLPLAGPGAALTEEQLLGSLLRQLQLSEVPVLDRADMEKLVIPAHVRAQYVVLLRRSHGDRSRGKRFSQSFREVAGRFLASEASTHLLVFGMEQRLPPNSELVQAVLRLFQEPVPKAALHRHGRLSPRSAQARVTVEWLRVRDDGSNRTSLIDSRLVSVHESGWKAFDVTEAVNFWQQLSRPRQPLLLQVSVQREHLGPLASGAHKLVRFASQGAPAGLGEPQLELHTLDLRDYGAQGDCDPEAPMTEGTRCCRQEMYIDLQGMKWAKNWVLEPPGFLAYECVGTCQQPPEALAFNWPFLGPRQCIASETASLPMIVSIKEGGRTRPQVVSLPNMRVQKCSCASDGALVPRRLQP
# Chain of Fibroblast growth factor 10 (Homo sapiens) (O15520 whole entry, looked up): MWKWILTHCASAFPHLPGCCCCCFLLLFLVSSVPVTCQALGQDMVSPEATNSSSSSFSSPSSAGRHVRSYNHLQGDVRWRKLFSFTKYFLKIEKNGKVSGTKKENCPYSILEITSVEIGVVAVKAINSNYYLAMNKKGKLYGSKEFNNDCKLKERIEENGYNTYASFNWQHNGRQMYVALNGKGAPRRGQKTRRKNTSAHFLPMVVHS
# Chain of Torsin-1A-interacting protein 1 (Homo sapiens) (Q5JTV8 whole entry, looked up): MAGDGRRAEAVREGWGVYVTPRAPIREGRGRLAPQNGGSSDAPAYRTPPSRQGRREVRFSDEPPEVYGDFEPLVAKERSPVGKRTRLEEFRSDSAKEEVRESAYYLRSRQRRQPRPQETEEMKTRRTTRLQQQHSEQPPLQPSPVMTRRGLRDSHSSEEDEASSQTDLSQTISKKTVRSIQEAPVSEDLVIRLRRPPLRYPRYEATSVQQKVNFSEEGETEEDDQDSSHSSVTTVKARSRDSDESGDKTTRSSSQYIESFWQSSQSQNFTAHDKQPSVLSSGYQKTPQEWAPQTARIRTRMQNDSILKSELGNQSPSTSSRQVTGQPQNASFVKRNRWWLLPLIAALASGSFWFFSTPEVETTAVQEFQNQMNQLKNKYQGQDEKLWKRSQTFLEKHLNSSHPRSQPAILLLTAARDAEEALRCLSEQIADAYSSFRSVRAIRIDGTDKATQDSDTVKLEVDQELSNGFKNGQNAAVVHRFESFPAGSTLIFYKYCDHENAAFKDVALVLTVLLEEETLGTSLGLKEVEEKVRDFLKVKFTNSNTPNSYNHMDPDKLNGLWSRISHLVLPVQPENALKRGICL
Compound,composite z-score [1],composite z-score [2],composite z-score [3],z-score [4],composite z-score [5],composite z-score [6],composite z-score [7],composite z-score [8],composite z-score [9],composite z-score [10],composite z-score [11],z-score [12],composite z-score [13],composite z-score [14],composite z-score [15],composite z-score [16],composite z-score [17],composite z-score [18],composite z-score [19],composite z-score [20]
O[C@@H](Cc1ccccc1)[C@H]1C2C=CCCC=C2CN1Cc1cccc(Cl)c1 (stereo not given in full),0.77,-0.0422,-0.284,-0.381 (inactive),0.9,1.08,0.231,1.24,0.496,0.296,1.1,-1.42,0.702,0.0101,-0.2,-0.0721,-0.138,0.277,0.761,1.36
C=CCOC(=O)[C@H]1[C@@H]2C(=O)O[C@@H](c3ccccc3)[C@@H](c3ccccc3)N2[C@@H](c2ccc(OCCOC(=O)[C@H]3C[C@H]4C(=O)N[C@@H](CCCCNC(C)=O)C(=O)N4[C@H]3c3cccc(OCCO)c3)cc2)[C@]12C(=O)Nc1ccccc12,1.42,-0.194,0.285,0.29 (inactive),1.31,1.32,0.674,0.775,0.824,0.134,1.36,-1.47,0.578,2.53,-0.0073,-0.101,0.13,0.0588,1.22,0.977
C=C(CC1([C@@H](NP(=O)(c2ccccc2)c2ccccc2)[C@H]2C[C@@H]2CCCC)CC1)c1ccccc1,0.339,0.786,0.994,-2.51 (inactive),0.0431,0.014,0.243,0.438,0.104,0.705,1.23,-0.776,-0.0117,1.19,1.15,0.186,0.257,0.0585,1.17,0.598
CC1CC/C=C\[C@H]2OC34C=CCN(Cc5ccccc5)C(=O)[C@H]3N(CCCO)C(=O)[C@@H]4C2C(=O)O1 (stereo not given in full),0.881,-0.307,0.45,-0.0477 (inactive),-1.14,-0.657,-0.574,-1.07,-0.538,-0.192,-0.537,-1.29,-2.03,-0.226,0.876,-0.202,-0.449,0.0522,-0.0302,-0.973
COc1ccc(CCNC(=O)[C@@]2(Sc3ccc(C)cc3)CC(=O)N(C3Cc4ccccc4C3)[C@@H]2c2ccc(CO)cc2I)cc1,1.09,0.736,0.575,-1.27 (inactive),-0.461,-0.64,-0.895,-0.856,-1.41,0.48,0.615,-2.48,-0.911,0.113,0.795,-0.0398,-0.0234,0.136,0.548,1.59
COCCOC(=O)N1C(=O)[C@@]2(c3cc(C#CC4(O)CCCCCC4)ccc31)[C@H](c1ccccc1OCCO)N1[C@H](c3ccccc3)[C@H](c3ccccc3)OC(=O)[C@H]1[C@@H]2C(=O)N1CCN(c2ncccn2)CC1,0.892,0.0468,-0.0635,0.514 (inactive),1.12,1.03,0.484,1.18,0.991,0.244,0.0525,-2.18,0.46,0.156,-0.0855,-0.0944,0.0328,0.612,1.35,0.509
CO[C@H]1O[C@H](CO)[C@@H](OC(=O)Nc2ccc(C(F)(F)F)cc2)[C@H](OC(=O)Nc2ccc3c(c2)OCO3)[C@@H]1OC(=O)Nc1ccc2c(c1)OCO2,1.06,0.346,0.284,-1.29 (inactive),1.41,1.2,0.587,0.527,0.711,0.543,0.335,-2.44,0.819,0.784,-0.764,0.101,0.221,1.71,1.34,0.943
COc1ccc(CCNC(=O)[C@@]2(Sc3ccc(C)cc3)CC(=O)N(C(C)C)[C@@H]2c2ccc(CO)cc2I)cc1,0.699,0.187,0.778,-0.658 (inactive),-0.316,-1.02,-0.719,-0.645,-0.267,1.08,0.536,-2.41,-1.09,-0.434,0.428,-0.225,-0.0553,0.905,0.341,-0.333
